Experimental data from PubChem BioAssay (NCI).
The panel holds about 83,000 compounds, 20% with a hit somewhere; the sample as a whole holds those more often.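 How to read the values: 0–100, growth inhibition (40 = 60% inhibited); 0, no net growth; -100 to 0, cell death (-40 = 40% of starting cells died; -100 = all dead).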 The source made the active and inactive calls. The calls were made as follows: active = growth percent below 10; inactive = the rest.

System: IGROV1 ovarian
Test: NCI-60 one-dose screen, 48 h (100 = growth as untreated, 0 = no growth, -100 = all killed)
Settings: 10 µM unless noted

Compound | growth
O=C(NNc1nc2cc(C(F)(F)F)ccc2n2cccc12)c1cnccn1 | -16.3% (active)
Cc1cccc(NC(=O)[C@]23CCC(C)(C)CC2C2=CCC4[C@@]5(C)C[C@@H](O)[C@H](O)[C@@](C)(CO)C5CC[C@@]4(C)[C@]2(C)CC3)c1 (stereo partly drawn) | 35.6% (inactive)
CCCCSc1nc(NCCc2c[nH]c3ccccc23)c(C#N)c(-c2ccc(F)cc2)n1 | 92.3% (inactive)
COc1ccc(-c2ccnc(SCc3cc4cc(Cl)ccc4[nH]c3=O)n2)cc1 | 95.8% (inactive)
O=c1[nH]c2ccccc2cc1CSc1nccc(-c2ccc3ccccc3c2)n1 | 89.9% (inactive)
CCCCCCCCc1ccc(S(=O)(=O)Nc2ccc(CC)cc2C(=O)O)cc1 | 97.4% (inactive)
COc1cc(OC)c2c3nc4cc(C)c(C)cc4nc3n(CCN(C)C)c2c1 | 55.5% (inactive)
N#Cc1c(-c2cccc(O)c2O)cc(-c2ccc3ccccc3c2)[nH]c1=O | 48.8% (inactive)
O=c1[nH]n(C(=S)N/N=C/c2ccccc2Cl)c(=O)c2ccccc12 | 7.53% (active)
COc1ccc(C(=O)/C=C/c2cccc(Cl)c2Cl)cc1S(N)(=O)=O | 10.1% (inactive)
COc1ccc(C(=O)/C=C/c2cccnc2)cc1S(N)(=O)=O | 59.5% (inactive)
Cc1cc2nc3c4ccccc4n(CC4=NCCN4)c3nc2cc1C | 16.1% (inactive)
CCCCCCCCc1ccc(C(=O)Nc2cccc(P(=O)(O)O)c2)cc1 | 108% (inactive)
Cc1cc2nc3c([nH]c2cc1C)c1ccc(=O)cc1n3CCN(C)C | 28.2% (inactive)
O=C(c1ccc(Cl)cc1)c1ccc(OCCCN2CCN(c3ccncc3)CC2)cc1 | 67.3% (inactive)
CCCCSc1nc(NCCc2c[nH]c3ccccc23)c(C#N)c(-c2ccccc2)n1 | 96% (inactive)
O=C1N/C(=N\c2nccs2)S/C1=C\C=C/c1ccccc1 | 30.3% (inactive)
CC(=O)OC[C@@]1(C)C2CC[C@]3(C)C(CC=C4C5CC(C)(C)CC[C@]5(C(=O)Nc5cccc(C)c5)CC[C@]43C)[C@@]2(C)C[C@@H](OC(C)=O)[C@@H]1OC(C)=O (stereo partly drawn) | 61.8% (inactive)
COc1ccc(C(SCCNCc2cc(N(C)C)ccn2)(c2ccccc2)c2ccccc2)cc1 | 11.4% (inactive)

Compound | growth
O=c1onc(-c2cc3ccccc3nc2Cl)n1-c1cccc2ccccc12 | 61.8% (inactive)
COc1ccc(C2=NN(c3ccccc3)C(c3ccc(OCc4ccccc4)c(OC)c3)C2)cc1OC (stereo not drawn) | 102% (inactive)
Nc1n[nH]c2cccc(C#Cc3cccc(NC(=O)c4cccc(Cl)c4)c3)c12 | 21.6% (inactive)
O=C(Cn1c2c(sc1=O)[C@H]1[C@@H](O)[C@@H](O)[C@H](O)[C@@H]1CS2)N1CCOCC1 | 105% (inactive)
CC(=O)Nc1cccc(Nc2nc(N[C@H]3CCCc4ccccc43)c3ccccc3n2)c1 | 111% (inactive)
N/C(=N\c1nc2ccccc2s1)NC(=O)NCCCCCCO | 61.5% (inactive)
COc1ccc2c(c1)C(=N/N=C(\C)c1ccc(OC)c(S(N)(=O)=O)c1)C(=O)N2 | 107% (inactive)
CCCSc1nc(NCCc2c[nH]c3ccccc23)c(C#N)c(-c2ccc(F)cc2)n1 | 85.8% (inactive)
O=c1[nH]c2ccccc2cc1CSc1cccc(Nc2nccc(-c3ccc4ccccc4c3)n2)c1 | 102% (inactive)
CCN(CC)c1ccnc(CNCCSC(c2ccccc2)(c2ccccc2)c2ccc(C)cc2)c1 | -30.9% (active)
CN(C)CCn1c2ccccc2c2nc3cc(C(F)(F)F)ccc3nc21 | 22.4% (inactive)
CC1(C)CC[C@]2(C(=O)Nc3ccc(Br)cc3)CC[C@]3(C)C(=CCC4[C@@]5(C)C[C@@H](O)[C@H](O)[C@@](C)(CO)C5CC[C@]43C)C2C1 (stereo partly drawn) | 38.2% (inactive)
CCC(C)(C)c1ccc(OCCCCCCN2CCN(c3ccncc3)CC2)cc1 | 49.8% (inactive)
COc1ccc(C(=O)/C=C/c2ccc(Cl)c(Cl)c2)cc1S(N)(=O)=O | 11.1% (inactive)
Cc1cc(N=C2NC(=O)CS2)n[nH]1 | 99.8% (inactive)
Cc1ccc(C(=O)CSc2nc3ccc(F)cc3c(=O)n2-c2ccc(Cl)cc2)cc1 | 82.7% (inactive)
COc1ccc(C(=O)/C=C/c2cccc(Br)c2)cc1S(N)(=O)=O | -33.7% (active)
Cc1sc(C(NC(=O)OCCn2c([N+](=O)[O-])cnc2C)C(F)(F)Cl)nc1-c1ccc(OC(F)(F)F)cc1 (stereo not drawn) | -80.6% (active)
COc1ccc(NC(=O)Cn2c3c(sc2=O)[C@H]2[C@@H](O)[C@@H](O)[C@H](O)[C@@H]2CS3)cc1 | 104% (inactive)
